From PubChem BioAssay AID720597 (Broad Institute, 2013)
Potency and affinity values are given separately. The source made the active and inactive calls.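 How the source made its calls: active means fitted half-maximal dose no more than twice the top valid tested dose, for compounds that lower signal; inconclusive means fit invalid, or curve flat with activity between -70 and -30; inactive means potency past limit, curve flat within ±30, or signal increasing.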

Target: NAD-dependent protein deacylase sirtuin-5, mitochondrial (Homo sapiens) (UniProt Q9NXA8)
Sequence (Q9NXA8 whole entry, looked up): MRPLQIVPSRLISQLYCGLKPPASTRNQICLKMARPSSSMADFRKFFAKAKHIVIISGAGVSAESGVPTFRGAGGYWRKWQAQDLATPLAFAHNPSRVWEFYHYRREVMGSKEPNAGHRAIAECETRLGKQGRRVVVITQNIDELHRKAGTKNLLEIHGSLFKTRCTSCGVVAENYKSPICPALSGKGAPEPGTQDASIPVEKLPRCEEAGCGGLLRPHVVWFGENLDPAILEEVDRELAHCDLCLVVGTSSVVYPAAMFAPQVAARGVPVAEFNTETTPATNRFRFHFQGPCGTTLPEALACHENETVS
Assay: blockers of sirtuin-5 peptide desuccinylation – biochemical, fluorescence imaging, cherry-pick, set 6, dose response (AID 720597);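 further: lower AMC signal can also come from blocking the trypsin step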
Settings: Purified SirT5, succinyl-peptide-AMC/trypsin fluorescence; series mostly up to 15 µM

SMILES	outcome
C[C@@H]1CN([C@@H](C)CO)C(=O)c2c(c3ccccc3n2C)-c2ccccc2CO[C@@H]1CN(C)Cc1cccc(O)c1	inactive
C[C@@H]1CN([C@H](C)CO)C(=O)c2cc(C#CCN(C)C)cnc2O[C@H]1CN(C)Cc1ccncc1	inactive
COc1ccc(S(=O)(=O)Nc2ccc3c(c2)C(=O)N([C@@H](C)CO)C[C@@H](C)[C@@H](CN(C)Cc2ccc(C(F)(F)F)cc2)OCCCC[C@H](C)O3)cc1	inactive
O=C(C[C@H]1C[C@@H]2c3cc(NC(=O)C4CCC4)ccc3O[C@@H]2[C@@H](CO)O1)NCc1ccc(-c2ccccc2)cc1	inactive
C[C@@H]1CN([C@H](C)CO)C(=O)c2cccc(NC(=O)c3ccncc3)c2O[C@@H]1CN(C)S(C)(=O)=O	inactive
C[C@H]1CN([C@@H](C)CO)C(=O)CCCn2nncc2CO[C@@H]1CN(C)C(=O)CCCN(C)C	inactive
C[C@H]1CN([C@@H](C)CO)C(=O)c2cc(C#Cc3cccc(F)c3)cnc2O[C@@H]1CN(C)CC1CCCC1	inactive
Cc1noc(C)c1S(=O)(=O)Nc1ccc2c(c1)CC(=O)N([C@H](C)CO)C[C@H](C)[C@@H](CN(C)Cc1ccc(C(=O)O)cc1)O2	inactive
Cc1cccc(-c2ccc([C@H]3[C@H]4CN(S(=O)(=O)c5cccc(F)c5)CC(=O)N4[C@H]3CO)cc2)c1	inactive
CC(C)(C)NC(=O)CSc1nnc(-c2ccco2)n1-c1ccccc1	inactive
Cc1ccc(S(=O)(=O)N(C)C[C@H]2OCCCC[C@H](C)Oc3ccc(NS(=O)(=O)c4ccc(Cl)cc4)cc3C(=O)N([C@@H](C)CO)C[C@@H]2C)cc1	inactive
O=S(=O)(N[C@@H]1CC[C@@H](CCn2cc(Cc3ccccc3)nn2)O[C@H]1CO)c1ccccc1F	inactive
C[C@@H]1CN([C@@H](C)CO)C(=O)c2cccc(NC(=O)c3ccncc3)c2O[C@@H]1CN(C)S(C)(=O)=O	inactive
C[C@H](CO)N1C[C@H](C)[C@@H](CN(C)C(=O)Nc2cc(F)ccc2F)Oc2cc(/C=C/c3ccccc3)ccc2S1(=O)=O	inactive
O=C(c1ccc2c(c1)OCO2)N1CC(=O)N2[C@H](CO)[C@H](c3ccc(C#CCC4CCCC4)cc3)[C@@H]2C1	inactive
Cc1cccc(-c2noc(CN(C(=O)c3ccc(Br)o3)C(C)C)n2)c1	inactive
O=C(NCC[C@@H]1CC[C@H](NC(=O)C2CC2)[C@@H](CO)O1)c1cc(Cl)cc(Cl)c1	inactive
COc1ccc(S(=O)(=O)N2CCCCN3[C@H](CO)[C@H](c4ccc(C#CC(C)C)cc4)[C@H]3C2)cc1	inactive
COCC(=O)NC[C@H]1N[C@H](CO)[C@H]1c1ccc(C2=CCCCC2)cc1	inactive
C[C@H](CO)N1C[C@H](C)[C@@H](CN(C)Cc2ccc(Oc3ccccc3)cc2)Oc2ccc(NS(=O)(=O)c3ccc(Cl)cc3)cc2CC1=O	inactive
CC(=O)N(C)C[C@@H]1Oc2ncc(C#Cc3cccc(F)c3)cc2C(=O)N([C@H](C)CO)C[C@H]1C	inactive
CCCC#Cc1ccc2c(c1)O[C@H](CN(C)Cc1ccccc1)[C@@H](C)CN([C@H](C)CO)S2(=O)=O	inactive
CCCN(C[C@H]1[C@H](c2ccccc2)[C@@H](CO)N1C(C)=O)C(=O)NC(C)C	inactive
C[C@H](CO)N1C[C@H](C)[C@@H](CN(C)C(=O)C2CCOCC2)Oc2ncc(-c3ccccc3)cc2C1=O	inactive
CC(C)CC#Cc1ccc2c(c1)O[C@H](CN(C)C(=O)C1CCCCC1)[C@@H](C)CN([C@@H](C)CO)S2(=O)=O	inactive

SMILES	outcome
Cc1ccc(S(=O)(=O)Nc2ccc3c(c2)C(=O)N([C@H](C)CO)C[C@@H](C)[C@H](CN(C)Cc2ccc(Cl)c(Cl)c2)OCCCC[C@H](C)O3)cc1	inactive
Cc1ccc(S(=O)(=O)N(C)C[C@H]2OCCCC[C@@H](C)Oc3ccc(NS(=O)(=O)c4ccccc4)cc3C(=O)N([C@H](C)CO)C[C@H]2C)cc1	inactive
Cc1ccc(S(=O)(=O)Nc2ccc3c(c2)C(=O)N([C@@H](C)CO)C[C@H](C)[C@H](CN(C)Cc2ccc(C(F)(F)F)cc2)OCCCC[C@@H](C)O3)cc1	inactive
C[C@@H](O)C#Cc1ccc([C@H]2[C@H](CO)N3CCCCN(CC4CC4)C[C@@H]23)cc1	inactive
Cc1cccc(S(=O)(=O)N2CCCCN3[C@H](CO)[C@@H](c4ccc(-c5ccccc5)cc4)[C@H]3C2)c1	inactive
COc1cccc(S(=O)(=O)N(C)C[C@H]2Oc3cc(C4=CCCCC4)ccc3S(=O)(=O)N([C@H](C)CO)C[C@H]2C)c1	inactive
O=C(NCC[C@@H]1CC[C@@H](NS(=O)(=O)c2ccc(Cl)cc2)[C@H](CO)O1)c1ccccc1F	inactive
C[C@@H]1CN([C@H](C)CO)C(=O)c2cc(NC(=O)CCCCCC(=O)Nc3ccccc3N)ccc2O[C@@H]1CN(C)Cc1ccc(Cl)c(Cl)c1	inactive
C[C@@H]1CN([C@H](C)CO)C(=O)c2cc(NC(=O)CCC(F)(F)F)ccc2O[C@H]1CN(C)Cc1ccc(Oc2ccccc2)cc1	inactive
C[C@@H]1CN([C@@H](C)CO)C(=O)c2cccc(NS(=O)(=O)c3cn(C)cn3)c2O[C@H]1CN(C)Cc1ccc(C(F)(F)F)cc1	inactive
C[C@H](CO)N1C[C@H](C)[C@@H](CN(C)C(=O)Nc2ccc(C(F)(F)F)cc2)OCCCC[C@H](C)Oc2ccc(NS(=O)(=O)c3ccc(Cl)cc3)cc2C1=O	inactive
COc1ccc(S(=O)(=O)N(C)C[C@@H]2OCCCC[C@@H](C)Oc3ccc(NS(=O)(=O)c4ccc(F)cc4)cc3C(=O)N([C@@H](C)CO)C[C@H]2C)cc1	inactive
C[C@H](CO)N1C[C@H](C)[C@@H](CN(C)Cc2ccc(Cl)c(Cl)c2)Oc2ccc(NS(=O)(=O)c3ccccc3)cc2CC1=O	inactive
C[C@@H]1CCCCO[C@@H](CN(C)Cc2ccc(Cl)c(Cl)c2)[C@H](C)CN([C@@H](C)CO)C(=O)c2cc(NS(=O)(=O)c3cccs3)ccc2O1	inactive
C[C@H](CO)N1C[C@H](C)[C@@H](CN(C)Cc2ccc(Cl)c(Cl)c2)Oc2ccc(NC(=O)CCC(F)(F)F)cc2CC1=O	inactive
Cn1cnc(S(=O)(=O)N[C@H]2CC[C@@H](CC(=O)Nc3ccccc3)O[C@@H]2CO)c1	inactive
C[C@@H]1CN([C@@H](C)CO)C(=O)c2cc(NC(=O)C3CC3)ccc2O[C@@H]1CN(C)S(=O)(=O)c1cn(C)cn1	inactive
Cc1noc(C)c1NC(=O)Nc1cccc2c1O[C@@H](CN(C)Cc1ccc(Oc3ccccc3)cc1)[C@H](C)CN([C@H](C)CO)C2=O	inactive
CN(C)C(=O)[C@@H]1[C@@H](CO)[C@@H]2Cn3c(ccc(-c4ccccc4)c3=O)[C@H]1N2CCc1ccccc1	inactive
COc1cccc(CN(C)C[C@@H]2OCc3ccccc3-c3c(n(C)c4ccccc34)C(=O)N([C@H](C)CO)C[C@H]2C)c1	inactive
C[C@@H]1CN([C@H](C)CO)C(=O)c2cc(Br)cnc2O[C@@H]1CN(C)Cc1cncnc1	inactive
O=C(C1CCOCC1)N1CC2(C1)[C@@H](c1ccccc1)[C@@H](CO)N2CCC(F)(F)F	inactive
CCOC(=O)N(C)C[C@@H]1OCc2ccccc2-c2ccccc2C(=O)N([C@@H](C)CO)C[C@H]1C	inactive
Cc1noc(C)c1S(=O)(=O)N(C)C[C@@H]1Oc2ccc(NC(=O)Cn3cnnn3)cc2C(=O)N([C@@H](C)CO)C[C@@H]1C	inactive
CC(C)C#Cc1cnc2c(c1)C(=O)N([C@H](C)CO)C[C@@H](C)[C@H](CN(C)C(=O)CN1CCOCC1)O2	inactive
